Measured values as given in PubChem BioAssay AID1729 (National Center for Advancing Translational Sciences (NCATS), 2009).
Results filed as inconclusive are left out. Entries that show only a call come without a potency. Active and inactive are the calls of the source. Calls come from the whole dose curve; as a rule, active = well fitted curve in the direction sought with a large enough effect; inconclusive = small, poorly fitted or top-dose-only effect, or effect the other way, or another doubt; inactive = no such curve, though single readings can be large or run the other way.

These compounds were tested against Epidermal growth factor receptor (Homo sapiens) (UniProt P00533) (assay: Assay for Inhibitors of the ERK Signaling Pathway using a Homogeneous Screening Assay: EGFR T790M Kinase Inhibition). Conditions: EGFR T790M kinase biochemical inhibition assay; series mostly up to 21.9 µM.
Epidermal growth factor receptor (Homo sapiens), sequence (P00533 whole entry T790M, looked up): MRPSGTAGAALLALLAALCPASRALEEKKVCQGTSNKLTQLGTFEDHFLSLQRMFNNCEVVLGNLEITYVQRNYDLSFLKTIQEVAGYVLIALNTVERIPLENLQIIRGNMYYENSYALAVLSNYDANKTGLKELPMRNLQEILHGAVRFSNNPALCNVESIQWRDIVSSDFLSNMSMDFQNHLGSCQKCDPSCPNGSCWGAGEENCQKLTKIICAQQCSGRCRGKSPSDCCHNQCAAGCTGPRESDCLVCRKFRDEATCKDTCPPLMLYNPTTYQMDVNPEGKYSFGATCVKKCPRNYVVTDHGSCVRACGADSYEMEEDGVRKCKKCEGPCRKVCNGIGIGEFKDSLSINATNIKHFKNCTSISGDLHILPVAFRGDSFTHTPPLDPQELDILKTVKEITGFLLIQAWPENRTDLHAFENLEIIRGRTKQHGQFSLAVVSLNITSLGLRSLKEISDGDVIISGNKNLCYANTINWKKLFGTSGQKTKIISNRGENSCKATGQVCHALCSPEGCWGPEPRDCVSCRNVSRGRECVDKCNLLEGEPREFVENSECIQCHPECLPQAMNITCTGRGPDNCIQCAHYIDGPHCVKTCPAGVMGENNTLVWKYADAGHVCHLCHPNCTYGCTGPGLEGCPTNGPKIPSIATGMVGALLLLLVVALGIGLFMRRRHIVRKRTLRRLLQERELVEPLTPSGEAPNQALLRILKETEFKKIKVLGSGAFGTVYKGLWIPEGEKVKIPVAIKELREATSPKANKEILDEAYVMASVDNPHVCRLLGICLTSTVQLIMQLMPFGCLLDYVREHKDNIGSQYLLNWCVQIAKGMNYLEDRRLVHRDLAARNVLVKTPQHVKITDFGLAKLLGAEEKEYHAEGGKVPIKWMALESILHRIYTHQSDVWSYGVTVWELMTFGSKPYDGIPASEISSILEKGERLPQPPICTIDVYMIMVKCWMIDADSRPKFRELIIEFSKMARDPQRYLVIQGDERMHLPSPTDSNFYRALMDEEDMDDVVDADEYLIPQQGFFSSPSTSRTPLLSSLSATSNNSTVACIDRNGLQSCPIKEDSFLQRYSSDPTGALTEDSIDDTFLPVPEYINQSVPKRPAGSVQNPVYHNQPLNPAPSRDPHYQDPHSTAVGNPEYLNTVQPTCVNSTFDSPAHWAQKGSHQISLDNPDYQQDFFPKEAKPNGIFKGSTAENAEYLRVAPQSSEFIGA
From the text: qHTS Assay for Inhibitors of the ERK Signaling Pathway using a Homogeneous Screening Assay
NIH Chemical Genomics Center [NCGC]
NIH Molecular Libraries Screening Centers Network [MLSCN]
Assay Submitter (PI): Dr. Wei Zheng, NCGC/NIH
The Ras/extracellular-signal-regulated kinase (ERK) mitogen activated protein (MAP) kinase signaling pathway (ERK1/2 cascade) plays is a key role in transmitting signals from the cell surface to the nucleus (Nishida and Gotoh 1993; Chang and Karin, 2001). The cascade is initiated by the small G-protein Ras, which recruits Raf […], where activation occurs. Alternatively, this pathway can be activated by elevating intracellular cAMP.
Activation of the ERK pathway is essential in increased cell division and cell survival. Sustained and constitutive activation of the ERK pathway, however, has been linked to uncontrolled cell proliferation, increased cell survival, and tumor progression. Thus, the ERK has been as an attractive target for cancer chemotherapy in the past few years (Sebolt-Leopold and Herrera, 2004). Given its physiological and pathological importance, assessment of ERK phosphorylation has been broadly performed in both basic research and drug discovery. Most assays for the measurement of ERK phosphorylation use the antibody-based detection methods, such as western blot and ELISA. These assays require multiple reagent additions with cell wash steps and are not suitable for high-throughput screening.
The current cell-based ERK phosphorylation assay was performed using AlphaScreen platform. AlphaScreen is a two bead-based proximity-dependent chemical energy transfer luminescent assay platform. The assay reagents (ERK SureFire(TM) kit) were supplied from TGR BioSciences (Australia). In the presence of specific antibodies, phosphorylated ERK will bring "donor" and "acceptor" beads to a proximity range (<200 nm), and subsequently lead a chemical luminescent reaction upon exciting donor beads with 680 nm laser. To validate pathway hits from the cell-based assay, enzyme assays consisting of EGFR tyrosine kinase, Raf and MEK were used as a means of deciphering the enzymes of target for the prioritized group of compounds derived from the HEK-293 cell based assay. The compounds were tested against significant members of the ERK signaling pathway EGFR and EGFR mutants (EGFR L858R, EGFR T790M, and EGFR L858R T790M). In order to establish the specificity of the prioritized compounds for EGFR and EGFR mutants, the compounds were also assayed against other important ERK signaling pathway enzymes, c-RAF and MEK-1.
NCGC Assay Protocol Summary:
The HTRF kinase assay (components supplied as kit by Cisbio) was chosen for the EGFR and EGFR mutant enzyme assays that applied the time resolved fluorescence resonance energy transfer (TR-FRET) principle. A peptide substrate is labeled with a biotin that can bind to XL665 labeled streptavidin and the anti-phosphoresidue antibody is labeled with Eu+. Upon phosphorylation of the substrate, the antibody binds to phosphorylated substrate that enables TR-FRET detection in homogenous assay format.
An HTRF Kinease TK assay kit (Cisbio, Bedford, MA) was used to develop the EGFR and EGFR mutant assays (Harbert et al., 2008. Harbert C, Marshall J, Soh S, Steger K. Development of a HTRF Kinase Assay for Determination of Syk Activity. Current Chemical Genomics. 1: 20-26. 2008). EGFR and EGFR mutants were obtained from Invitrogen. The assay buffer was composed of 50 mM HEPES (pH 7.0), 5 mM MgCl2, 5mM DTT, 0.1 % NaN3, 0.1 % BSA and 0.1 mM orthovanadate.
The HTRF assays were preformed according to the HTRF Kinease TK kit. Optimization for each enzyme was preformed in 384 well format (data not included). All reagents were dispensed into 1536 well plates.
(1) Enzyme, […] EGFR at 3 nM final
(2) Compound, 22 nl, Library Compounds in 0.128 to 10 mM titration series or control
(3) Reagent, 1.5 ul 10 uM ATP and 0.25 uM substrate final
(4) Incubation for 30 min, Ambient conditions
[…]

SMILES	Potency
Cc1ccc2nc(=O)c(NNc3ccccc3)cnc2c1	355 nM (active)
O=C(Nc1nc(-c2ccccc2)cs1)c1ccc(N2CCOCC2)c([N+](=O)[O-])c1	inactive
Cn1c(=O)[nH]c2nnc(-c3ccc(Cl)c(Cl)c3)nc2c1=O	inactive
COc1ccc(C(=O)c2ccc(Cl)c([N+](=O)[O-])c2)cc1	inactive
Fc1ccc(Nc2ncnc3sc4c(c23)CCC4)cc1F	inactive
Cc1nc2ccccc2nc(=O)c1NNc1ccccc1	316 nM (active)
CCn1c(=O)c2[nH]c(-c3ccccc3)nc2n(CC)c1=O	inactive
CS(=O)(=O)CCNCc1nc(-c2ccc3ncnc(Nc4ccc(OCc5cccc(F)c5)c(Cl)c4)c3c2)cs1	inactive
CCN(CC)CCC(=O)Nc1cccc2c1C(=O)c1ccccc1C2=O	inactive
Cn1nc(-c2ccc(Cl)cc2)nc2c(=O)n(C)c(=O)nc1-2	inactive
Cc1ccc(NNc2c(C)nc3ccccc3nc2=O)cc1	inactive
N#C/C(=C(/N)Sc1ccc(N)cc1)c1ccccc1C(F)(F)F	inactive
